Screening results (PubChem BioAssay)
This is a sample that favours compounds with a hit; in the whole collection about 3.4% have one here.
USP28 inh = human USP28 deubiquitinase inhibition. actives 3% (n = 47,000). purified USP28, Ub-rhodamine cleavage fluorescence, 30 min. inhibition, % at 25 µM
OTUD3 block = inhibitors of human OTUD3 deubiquitinase; actives 0.7% (n = 47,000); purified OTUD3, Ub-rhodamine fluorescence, 2 h; inhibition, % at 25 µM
* = called active by the depositor; . = not tested or not shown. Cut-off read from the data, not from the text of the source: active = inhibition above about 30%; inactive = the rest.

SMILES	USP28 inh	OTUD3 block
COc1ccc(NC(=O)CCCSc2nc3ccccc3[nH]2)cc1OC	6	0
Cc1nn(-c2ccccc2)c(C)c1C(=O)OCC(=O)Nc1cccc(C#N)c1	66*	8
O=C(O)C(Cc1ccccc1)NS(=O)(=O)c1ccc2c(c1)OCCO2 (stereo unspecified)	6	6
CCOC(=O)C1CCN(Cc2cc(=O)oc3cc(O)c(O)cc23)CC1	85*	85*
CCCCCn1c(=O)[nH]c2cc(C(=O)NC3CCC(C)CC3)ccc2c1=O (stereo unspecified)	5	14
CC(C)NS(=O)(=O)c1ccc(CCC(=O)Nc2ccc3c(c2)OCCO3)cc1	82*	-5
Cc1nc(NC(=O)c2nnn(-c3ccc(F)cc3)n2)sc1C	6	-2
Nc1c(-c2ccccn2)nsc1C(=O)NCc1ccccc1F	-2	-4
O=C(c1cnccn1)N1CCCC1c1cccc(Cc2ccc(Cl)cc2)n1 (stereo unspecified)	16	12
CCc1cc(CN2CCN(CC)CC2)c(NC(=O)c2ccccc2)s1	-7	-10
CC(C(=O)NCc1ccccn1)n1cccc1C(=O)c1ccccc1 (stereo unspecified)	2	5
Cc1onc(-c2ccccc2)c1C(=O)N[C@H]1[C@H](O)[C@H](O)C[C@@H]1c1ccccc1	-6	-5
COc1cc(NC(C)=O)c(Cl)cc1C(=O)Nc1ccc2c(c1)OCCO2	0	-3
O=C(CCc1c[nH]c2ccccc12)Nc1ccc(Br)cc1F	42*	17
CC(OC(=O)c1ccc2c(c1)OCCO2)C(=O)NCC1CCCCC1 (stereo unspecified)	22	9
COC(=O)c1c(-c2c(Cl)cccc2Cl)noc1/C=C/Nc1ccc(C(=O)O)cc1	31*	2
c1ccc2c(Cc3nc(-c4ccncc4)no3)cccc2c1	85*	-2
COc1cccc(C(=O)Nc2cc3c4c(c2)CC(=O)N4CCC3)c1	33*	-13
COc1cccc(CNC(=O)[C@H](C)NC(=O)N2CCn3c2nc2ccccc23)c1	-7	-10
Cc1cn([C@H]2CC(O)C(CO)O2)c(=O)[nH]c1=O (stereo partly specified)	-10	3
O=C(N[C@@H](Cc1ccccc1)C(=O)Nc1ccc2c(c1)OCCO2)c1cccnc1	3	0
C[C@@H]1OC(O[C@@H]2C[C@H](c3ccc4c(c3O)C(=O)C3=C(C4=O)[C@@]4(OC5CC[C@H](O)[C@H](C)O5)C(=O)C[C@](C)(O)C[C@@]4(O)C=C3)O[C@H](C)C2O)CC[C@@H]1O[C@H]1C[C@@H](O)[C@H](O)[C@@H](C)O1 (stereo partly specified)	-200	-85
Cc1cc(C)c(NC(=O)CSc2nc3nccnc3c(=O)n2Cc2ccccc2Cl)c(C)c1	37*	31*
CN(Cc1ccccc1)S(=O)(=O)c1ccc2[nH]cc(C(=O)NCc3cccs3)c(=O)c2c1	-9	-8
CSC1=NCCN1C(=O)c1cc2ccccc2o1	9	1
SMILES	USP28 inh	OTUD3 block
CC(C)(C)c1cc(C(=O)N2CCOCC2CCc2cnccn2)n[nH]1 (stereo unspecified)	.	1
COc1cccc(NC(=O)Cn2cnc3c(cnn3C(C)(C)C)c2=O)c1	30*	-6
CCOc1ccc(-c2cc3nc(C4CCN(C(=O)OC(C)(C)C)CC4)c(C(=O)Nc4cc(F)ccc4F)cn3n2)cc1	10	31*
Cc1ccccc1-c1noc(COc2ccc(C(N)=O)cc2)n1	40*	-9
COc1cccc(NC(=O)c2cnc(N3CCCC3)nc2C)c1	19	4
O=C(NCCc1nc2ccccc2n1CCOc1ccccc1Cl)C1CCCCC1	30*	25
N#Cc1cccc(NC(=O)Cn2cccc(-c3nc(-c4ccccc4)no3)c2=O)c1	-179	-94
